Laboratory results: PubChem BioAssay (NCATS)
Results filed as inconclusive are left out. Activity calls are given as the source filed them. The call rests on the fitted dose curve; in most records, active means well fitted curve in the direction sought with a large enough effect; inconclusive means small, poorly fitted or top-dose-only effect, or another doubt; inactive means no such curve, though single readings can be large or run the other way.

test: qHTS Assay for Identifying Gametocytocidal Compounds (AID 743244);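 on max response: actives lower the fluorescent signal which means gametocytes are killed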; details: P. falciparum 3D7 stage III-V gametocytes, alamarBlue, 72 h; max response: hits give low values
Text: Malaria cases and deaths have dropped 50% in 29 countries since 2000 due to the combined effects of long-lasting insecticidal bednets, indoor residual spraying, and artemisinin-based combination therapies (ACTs). This success has raised hopes for malaria eradication and consequently stimulated interest in developing new reagents that block gametocyte transmission such as novel and safe gametocytocidal drugs. However, previous drug development efforts have focused primarily on the asexual parasites that cause symptoms, but not malaria transmission. Consequently, patients can remain infectious for weeks after the clearance of asexual parasites and clinical symptoms. To be transmitted from person to person via a mosquito, the parasites must switch from asexual to sexual development and produce male and female gametocytes. Malaria gametocytes consist of five stages (I, II, III, IV and V). The late stage gametocytes (III, IV and V) are difficult to be cultured in vitro and the long lifespan of mature gametocytes allows them being transmitted from host to mosquitoes unless they are completely eliminated by gametocytocidal agents. To identify gametocytocidal compounds which are capable of killing late stage P. falciparum gametocytes, a high throughput gametocyte viability assay was employed. This assay uses oxidoreduction indicator, alamarBlue, as a general measure of metabolic activity of gametocytes. Within live cells, the nonfluorescent resazurin is reduced to resorufin, a bright red fluorescence dye. Fluorescence decreases upon treatment of gametocytocidal compounds. P. falciparum gametocyte (3D7 strain) was used in this study.
The 1536-well gametocycidal viability assay was based on the previous method of Tanaka et al. Stage III-V gametocytes were tested against three compound libraries, including 4265 compounds from NCGC pharmaceutical collection, 400 from Malaria Box library, and 550 from an internal collection of kinase inhibitors. Briefly, 2.5 ul/well incomplete medium was dispensed into each well of 1,536-well plates using the Multidrop Combi followed by 23 nl compound transferring using the NX-TR Pintool (WAKO Scientific Solutions, San Diego, CA). Then, 2.5 ul/well of gametocytes was dispensed with a seeding density of 20,000 cells/well using the Multidrop Combi. The assay plates were incubated for 72 h at 37C with 5% CO2. After addition of 5 ul/well of 2X AlamarBlue dye (Life Technologies, cat. no. DAL1100), the plates were incubated for 24 h at 37C with 5% CO2 and then were read in a fluorescence detection mode (Ex = 525 nm, Em = 598 nm) on a ViewLux plate reader (PerkinElmer).
On the % scale 0 is the no-effect control and ±100 the full control effect; potency means the concentration at half of the fitted maximal effect.

| Structure (SMILES) | max response | Potency |
| --- | --- | --- |
| NC(=Nc1ccccc1)NC(=O)c1nc(Cl)c(N)nc1N | 12.9% (inactive) | – |
| C=C1C[C@@]23CC[C@H]4[C@@](C)(CCC[C@@]4(C)C(=O)O)[C@@H]2CC[C@]1(O)C3 | 31.3% (inactive) | – |
| O=C(O)C1CN(CCCP(=O)(O)O)CCN1 (stereo not given) | -7.29% (inactive) | – |
| OC[C@H]1NC[C@@H](O)[C@@H]1O | 20.9% (inactive) | – |
| COc1ccc(-c2ccc(N)[n+](CCCC(=O)O)n2)cc1 | 23.8% (inactive) | – |
| COc1ccccc1N1CCN(CCCCN2C(=O)c3ccccc3C2=O)CC1 | 10.1% (inactive) | – |
| NCCNS(=O)(=O)c1cccc2c(Cl)cccc12 | – | 3.16 µM (active) |
| CCCCCCCCCCCCCCCCCCOC[C@H](COP(=O)([O-])OCC[N+](C)(C)C)OC | 10.4% (inactive) | – |
| COc1ccc(CCn2nnnc2C2(c3ccc(C)cc3)CC2)cc1 | 13.1% (inactive) | – |
| CC(C)(C)c1cc(/C=C(\C#N)C(N)=S)cc(C(C)(C)C)c1O | 6.59% (inactive) | – |
| N=C(N)SCCc1cnc[nH]1 | 9.89% (inactive) | – |
| NC(=O)c1ccccc1 | -3.76% (inactive) | – |
| CC(=O)C(C)=O | 0.793% (inactive) | – |
| CNC(=O)c1cc2c(cn1)[nH]c1ccccc12 | 10.2% (inactive) | – |
| CN1Cc2sccc2C(c2ccc(O)c(O)c2)C1 (stereo not given) | – | 0.891 µM (active) |
| O=c1ccn([C@@H]2O[C@H](COP(=O)(O)OP(=O)(O)O)[C@@H](O)[C@H]2O)c(=O)[nH]1 | 17.2% (inactive) | – |
| O=C(O)[C@H]1NCCC[C@H]1C(=O)O | 8.68% (inactive) | – |
| O=C(O)c1ccccc1Nc1ccccc1 | 4.62% (inactive) | – |
| Nc1ccc2c3c(cccc13)C(=O)NC2=O | 4.5% (inactive) | – |
| CN[C@H](CC(=O)O)C(=O)O | 19.8% (inactive) | – |

| Structure (SMILES) | max response | Potency |
| --- | --- | --- |
| CC1=C(C(=O)O)N2C(=O)[C@@H](NC(=O)C(N)C3=CCC=CC3)[C@H]2SC1 (stereo not given in full) | 5.72% (inactive) | – |
| CCCCCCCC/C=C\CCCCCCCC(=O)NCCc1ccc(O)c(O)c1 | 7.46% (inactive) | – |
| N[C@@H](CS(=O)O)C(=O)O | 27.3% (inactive) | – |
| C#CCn1c(=O)c2c(ncn2C)n(C)c1=O | 7.96% (inactive) | – |
| CC(N)(C(=O)O)c1ccc(C(=O)O)cc1 (stereo not given) | 12% (inactive) | – |
| NC1CCN(O)C1=O (stereo not given) | 19.4% (inactive) | – |
| COCc1nc2c([nH]1)c(=O)n(C)c(=O)n2CC(C)C | 28.7% (inactive) | – |
| Nc1nc2ccc(Cl)cc2c2nc(-c3ccco3)nn12 | -3.79% (inactive) | – |
| Oc1cc2c(cc1O)C(c1ccccc1)CNCC2 (stereo not given) | 20.1% (inactive) | – |
| O=[N+]([O-])c1cccc2c(Br)[nH]nc12 | -25.7% (inactive) | – |
| O=C(O)C1=CCNCC1 | 2.03% (inactive) | – |
| CC1C(=O)N(C)C(=O)c2nc[nH]c21 (stereo not given) | 38.8% (inactive) | – |
| CC1=C(/C=C/C(C)=C/C=C/C(C)=C\C(=O)O)C(C)(C)CCC1 | 17.8% (inactive) | – |
| Cc1nc(N=Nc2cc(S(=O)(=O)O)c3cc([N+](=O)[O-])cc(S(=O)(=O)O)c3c2)c(COP(=O)(O)O)c(C=O)c1O | -2.01% (inactive) | – |
| O=C(O)C1CCNCC1 | 10.6% (inactive) | – |
| O=C(O)C1=CC(=C(c2ccc(O)c(C(=O)O)c2)c2ccc(O)c(C(=O)O)c2)C=CC1=O | 21.2% (inactive) | – |
| O=c1[nH]c2cc(Cl)ccc2c(O)c1-c1ccc(Oc2ccccc2)cc1 | 17.9% (inactive) | – |
| NC1(C(=O)O)CCCCC1 | 26.2% (inactive) | – |
| Cc1nc(N=Nc2ccc(S(=O)(=O)O)cc2S(=O)(=O)O)c(COP(=O)(O)O)c(C=O)c1O | 14.8% (inactive) | – |
| Oc1cc(O)c2c(c1)O[C@H](c1ccc(O)c(O)c1)[C@@H](O)C2 | -4.64% (inactive) | – |
